Assay outcomes from PubChem.
Most compounds without a hit are left out; they make up all but 13% or so of the library.
HCMV antiviral: qHTS Assay for inhibitors of the human cytomegalovirus (HCMV). activity change, negative = inhibition, % at 57.5 µM. AID 1259415, 2018. HFF cells, HCMV-luciferase reporter, 72 h; active compounds read low. 4.5% of 410,000 active; in the data active means activity change below about -60%; inconclusive means no clear call, values can overlap the other calls; inactive means above about -39%
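Cell-based, HFFs, 1000 cells/well, 16 h 37C; cpds in DMSO + HCMV-luc, MOI 1 PFU/cell; 72 h 37C; OneGlo luminescence after 5 min RT; norm. to buffer vs Salinomycin 10uM.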
Pf growth 48h: Primary qHTS for delayed death inhibitors of the malarial parasite plastid, 48 hour incubation. P. falciparum luciferase growth in erythrocytes, 48 h. Potency, µM (doses to about 28.7 µM), usual class: inhibitors. 5.9% of 310,000 active. AID 504832, 2011
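Luminescence readout; reporter = integrated firefly luciferase in P. falciparum. RBC culture at 2% hematocrit, 0.1% parasitemia final, 37 C/5% CO2; decreased signal taken as growth inhibition.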
Pf growth 96h: Primary qHTS for delayed death inhibitors of the malarial parasite plastid, 96 hour incubation; P. falciparum luciferase reporter growth, 96 h; Potency, µM (highest dose often 28.7 µM), usual class: inhibitors; 6.9% of 320,000 active; AID 504834, 2011
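Infected RBCs, 2% Hct / 0.05% parasitemia final; luciferase-reporter P. falciparum; cpd 96 h, 37 C, 5% CO2; luciferase detection reagent; luminescence.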
HCV inh: qHTS Assay for Inhibitors of Hepatitis C Virus (HCV); Huh7.5.1 HCVcc-Cre infection, luciferase reporter, 44 h; Potency, µM (highest dose often 41.8 µM), hits mostly inhibitors; 3.4% of 340,000 active
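Antiviral activity was scored by luciferase reporter output from cells infected with HCVcc-Cre (~0.5 moi) in presence of compound, 44 h infection period, cells seeded 1,000/well 4 h prior.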
Numbers stand for hits; . = inactive; ? = inconclusive; / = no result given. Unless noted, the call rests on the fitted dose curve; in most records, active means well fitted inhibition curve with a large enough effect; inconclusive means small, poorly fitted or top-dose-only effect, or another doubt; inactive means no such curve, though single readings can be large or run the other way.

SMILES	HCMV antiviral	Pf growth 48h	Pf growth 96h	HCV inh
CC(O)CNc1nc2sc3c(c2c(=O)n1CCc1ccccc1)CCCCC3 (configuration not stated)	.	12µM	.	.
CC(C)(C)NC(=O)C(c1c[nH]c2ccccc12)N(C(=O)Cn1nnc(-c2ccc(F)cc2)n1)c1cccc(O)c1 (configuration not stated)	.	2.6µM	?	10µM
N=c1n(CCN2CCCC2)c2ccccc2n1CC(O)c1ccco1 (configuration not stated)	.	?	.	?
CCOC(=O)c1ccc(NC(=O)CSc2nccn2-c2cc(C)cc(C)c2)cc1	.	/	/	/
CCCCN1/C(=C/c2ccc3ccccc3[n+]2CC)Sc2ccccc21	/	2.9µM	.	8.9µM
O=C(CCCn1c(SCC(=O)NCCc2ccccc2)nc2ccccc2c1=O)NCC1CCCO1 (configuration not stated)	.	?	.	.
CCc1ccccc1NC(=O)CSc1nnc([C@@H](N)Cc2c[nH]c3ccccc23)o1	.	.	?	.
CC(C)(C)c1ccc(-c2nc(-c3ccncc3)no2)cc1	-70.2	.	?	.
COc1ccccc1Nc1c2c(nc3ccccc13)CCC2	-68.5	8.28µM	?	?
Cc1ccccc1OCc1nc2ccccc2c(=O)n1/N=C/c1cn[nH]c1-c1ccc(Br)cc1	?	?	5.2µM	.
CCN(CC)CCCNc1ncnc2c1cnn2-c1ccc(C)c(C)c1	.	/	/	/
CC(=O)N1CC(C)Sc2ccc(S(=O)(=O)NC3CCCCC3)cc21 (configuration not stated)	?	.	?	?
NC(CCc1ccccc1)c1csc(NC(=O)Nc2ccccc2Oc2ccccc2)n1 (configuration not stated)	.	/	/	/
COc1ccc(C(=O)c2ccccc2)cc1	.	.	?	.
CC(=O)OC(C)(C)/C=C/C(=O)C(C)(O)C1[C@H](O)C[C@@]2(C)C3CC=C4C(CC[C@@H](O)C4(C)C)[C@]3(CO)C(=O)C[C@]12C (some centres not stated)	-101	10µM	1.7µM	?
Cc1cc(NCCOCCO)n2c(nc3ccccc32)c1C#N	.	?	1.85µM	.
Cc1ccc(C(OCC(O)CN2CCCCC2CO)c2ccccc2)cc1 (configuration not stated)	.	?	1.7µM	.
O=C(O)CCCCCN1C(=O)/C(=C/c2ccncc2)SC1=S	-77	?	?	.
CC1CCN(c2nc(-c3ccccc3O)nc3ccccc23)CC1	.	?	.	?
COc1cc(CCC(=O)NCc2ccc3c(c2)CCN3C(=O)c2ccccc2)cc(OC)c1OC	.	/	/	/
COC(=O)c1ccccc1NC(=O)C1CCCN(c2nnc(C)c3c(C)n(-c4ccccc4)nc23)C1 (configuration not stated)	.	/	/	/
O=C(Nc1cccc2ccccc12)N1CCCN(c2c(Cl)cncc2Cl)CC1	?	?	5.86µM	.
CCCCCCCN1C(Nc2ccccc2)=NC[C@@H]1CC(C)C	.	?	?	?
CNC(=O)N(O)C1N(NC(=O)Nc2ccccc2)C(=S)SC1(C)C (configuration not stated)	.	/	/	?
C=C1CCC[C@]2(C)C[C@H]3OC(=O)C(CNCC(OC)OC)[C@H]3CC12 (some centres not stated)	.	.	.	.
SMILES	HCMV antiviral	Pf growth 48h	Pf growth 96h	HCV inh
COc1ccccc1CNC(=O)c1cc(-c2ccccc2C)nn1CC1CC(c2cccnc2)=NO1 (configuration not stated)	?	?	4.65µM	?
COc1ccc(-n2c(/C=C(\C)O)nc(=O)c3c(C)cc(C)nc32)cc1	.	0.83µM	/	.
CC1(C(=O)O)CCCN(C(=O)c2cc3ccccc3s2)C1 (configuration not stated)	.	/	/	/
COc1ccc(N(CC(=O)Nc2ccc3c(c2)OCCO3)S(=O)(=O)c2c(C)nn(C)c2C)cc1	.	/	.	.
COc1cc(C(=O)NN=C2c3ccccc3-c3ccccc32)cc(OC)c1OC	-88	/	/	/
c1ccc2c(c1)CSc1ccccc1C2C1=NCCN1 (configuration not stated)	.	.	.	.
CCC(=NCCc1c(C)[nH]c2ccc(C)cc12)C1=C(O)CC(c2ccccc2)CC1=O (configuration not stated)	-77	?	?	?
CC(=O)Nc1cccc(Oc2nc(C(F)(F)F)nc3ccccc23)c1	.	.	.	.
COc1ccc(Cn2c(O)c(C=Nc3ccccc3)c3ccccc3c2=O)cc1	-63	?	?	.
C[C@H](O)[C@@H]1C(=O)N2CCc3c([nH]c4cccc(-c5ccccc5)c34)[C@@H]2C[C@@H]1N(C)CC1CCCCC1	.	/	/	/
CC(OC(=O)c1ccc(NS(=O)(=O)c2ccc3[nH]c(=O)[nH]c3c2)cc1)C(=O)Nc1ccc(Cl)cc1 (configuration not stated)	.	0.828µM	0.586µM	?
COc1cc(OC)cc(C(=O)N2CCN(C(=O)COc3ccccc3)CC2)c1	.	/	/	/
CCc1ccccc1NC(=O)Cc1c(C(=O)O)[nH]c2ccc(Cl)cc12	.	/	/	/
COC(=O)c1ccc(CSc2nc3ccncc3n2Cc2ccc(F)cc2)cc1	.	/	/	/
O=C(CSc1nc2ccccc2c(=O)n1-c1ccccc1)N/N=C/C=C/c1ccccc1[N+](=O)[O-]	.	9.28µM	?	?
O=C(NCc1ccco1)c1ccc(S(=O)(=O)N2CCCCCC2)cc1	.	8.3µM	10µM	.
CCN(CC)CCN1C(=O)c2ccccc2NC1c1ccc(Br)cc1 (configuration not stated)	.	1µM	13µM	.
CCOc1ccc(N(CC(=O)NN=C2CCN(C)CC2)S(=O)(=O)c2ccc(Br)cc2)cc1	.	.	15µM	/
O=C(Cn1c(=O)c2cccn2c2ccc(F)cc21)N1CCN(c2ccccc2F)CC1	.	/	/	/
C/C(=N\NC(=O)C(O)c1ccccc1)c1ccc(Cl)cc1 (configuration not stated)	.	.	4.1µM	.
COc1ccc(OC)c(/C=C2\NC(=O)NC2=O)c1	-81	.	?	.
Cc1cccn2c(=O)c(/C=C(\C#N)c3nc4ccccc4s3)c(Oc3ccc(Br)cc3)nc12	.	/	/	/
Cc1cccc(/C=N/NC(=O)Cc2ccc(Cl)cc2)c1O	-89	?	.	13µM
O=C(NCc1ccncc1)C1CCC(=O)N(CCc2ccc(Cl)cc2)C1 (configuration not stated)	.	?	9.3µM	.
CCc1ccc(/C=N/NC(=O)c2cc(-c3ccncc3)nc3ccccc23)s1	-66	?	?	?
SMILES	HCMV antiviral	Pf growth 48h	Pf growth 96h	HCV inh
CCN(C#N)c1nc(N(C)C)nc(N(C)C)n1	.	.	.	10µM
O=C(CSc1nc2c([nH]c3ccccc32)c(=O)n1-c1ccccc1)N1CCCc2ccccc21	.	/	/	/
COc1ccc(-c2csc(NC(=S)NC(=O)c3cccs3)n2)cc1Br	?	.	.	.
O=C(Nc1nc2ccccc2n1Cc1ccccc1)c1ccco1	.	13.1µM	/	.
CCCOc1ccc(N2CC(C(=O)Nc3ccccc3C(=O)NC)CC2=O)cc1 (configuration not stated)	.	.	?	.
Cn1nnc2c[n+](CC(=O)c3ccc4ccccc4c3)cc(Br)c21	-97	12µM	?	?
